About 370 (0.13%) of roughly 290,000 compounds were called active. The full list was thinned out, with actives kept by preference. Results with a measured potency or affinity are listed apart. A number with no mark means an inactive call.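 Rule for the calls: active = spots per cell inhibited over 60%, with over 100 cells counted and total cytoplasm intensity under 500,000; inconclusive = wells with under 100 cells, flagged as likely toxic; inactive = the rest.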
Target: G-protein coupled receptor 55 (Homo sapiens) (UniProt Q9Y2T6)
Sequence (Q9Y2T6 whole entry, looked up): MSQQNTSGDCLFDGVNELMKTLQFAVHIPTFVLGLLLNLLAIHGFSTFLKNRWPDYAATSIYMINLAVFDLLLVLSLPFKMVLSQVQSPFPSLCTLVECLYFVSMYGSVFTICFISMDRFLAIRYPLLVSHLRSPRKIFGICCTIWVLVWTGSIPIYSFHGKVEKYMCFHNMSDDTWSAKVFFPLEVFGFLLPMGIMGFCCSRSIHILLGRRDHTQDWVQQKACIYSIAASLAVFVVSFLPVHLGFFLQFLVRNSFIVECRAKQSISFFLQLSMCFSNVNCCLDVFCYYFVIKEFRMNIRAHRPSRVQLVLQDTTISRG
Test: GPR55 antagonists blocking LPI-driven arrestin recruitment, primary screen, imaging, U2OS, beta-arrestin-GFP, LPI agonist (AID 2013);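 note: U2OS cells stably carrying GPR55 and arrestin-GFP stimulated by 5 µM LPI near EC80; imaged beta-arrestin-GFP aggregate spots per cell after agonist stimulation; plate controls were LPI-stimulated DMSO wells for no effect and DMSO wells without LPI for full effect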
Conditions: U2OS GPR55 beta-arrestin-GFP translocation imaging, LPI antagonism; at 10 µM; stronger effect = higher value

Compound | inhibition
CCOc1ccc(NCc2cc3c(C(C)(C)C)nn(-c4ccccc4)c3[nH]c2=O)cc1 | 19.3%
COc1ccccc1NS(=O)(=O)c1cc(NC(=O)CC(C)(C)C)ccc1N1CCOCC1 | 6.1%
Cc1ccc(OCCOc2cccc(Br)c2)c([N+](=O)[O-])n1 | 9.4%
Cc1nc(C(Cl)(Cl)Cl)nc2[nH]ccc(=O)c12 | 4.1%
O=C(NC1CCN(S(=O)(=O)c2ccccc2F)CC1)c1cccnc1 | -8.1%
O=C(Nc1nnc(-c2ccccc2)o1)c1cc(Cl)sc1Cl | -2.3%
CC(=O)Nc1ccc(S(=O)(=O)NNC(=O)C2CCCCC2)cc1 | 0.1%
O=C1NCC(c2ccccc2)C1C(=O)N/N=C/c1ccc(Cl)s1 (stereo not given) | 5.1%
CCc1nc(C)cn1S(=O)(=O)c1ccc([N+](=O)[O-])cc1 | 0.5%
CCOC(=O)CC1C(=O)NCCN1S(=O)(=O)c1ccc(C)cc1 (stereo not given) | 6.6%
c1ccc(-c2nc(N3CCN(c4ccccc4)CC3)nc(-n3ccnc3)n2)cc1 | 24.6%
O=C(CN(c1ccc(Cl)cc1)S(=O)(=O)c1ccc(Cl)c([N+](=O)[O-])c1)NCCc1ccc(F)cc1 | 7.2%
COc1ccc(NC(=O)N2CCN(c3cccc(C(F)(F)F)c3)CC2)cc1 | 12.5%
CN1/C(=C\C(=O)CSc2cccc[n+]2[O-])C(C)(C)c2ccccc21 | 0.8%
CC(C)N(C=O)C1(C(=O)NC2CCCCC2)CCCCC1 | 5.3%
Clc1cccc(-c2cc3nc4c(c(N5CCNCC5)n3n2)CCCC4)c1 | 90.4% (active)
CCOC(=O)c1ccc(NC(=S)N2CCC(O)CC2)cc1 | 1%
CN(/C(=N/S(=O)(=O)c1ccccc1)c1ccccc1)S(=O)(=O)c1ccccc1 | 5.7%
COc1cc(/C=C(\C#N)C(N)=O)ccc1OS(=O)(=O)c1ccc(C)cc1 | 28.6%
O=C(Nc1ccnc(=O)[nH]1)c1sc2ccccc2c1Cl | 5.4%

Compound | inhibition
O=C(N1CCCCC1)C1(c2ccccc2)CCCCC1 | 4.3%
Cc1ccc(NC(=O)COc2nsnc2N2CCOCC2)cc1Cl | -2.9%
COCCN=C1N[C@@H](c2cccc(C(F)(F)F)c2)C(C(=O)OC)=C(C)N1Cc1ccccc1 | 31.8%
O=C(Nc1ccc(F)cc1F)c1cc(-c2ccco2)nc2ccccc12 | 7.3%
CCNC(=S)N(Cc1c(C)noc1C)c1ccccc1 | -9.5%
CC(=O)Nc1ccc(S(=O)(=O)NCCC(=O)N2CCc3ccccc32)cc1 | 2.8%
CCN(CC(O)Cn1c2ccccc2c2ccccc21)S(=O)(=O)c1ccc(C)cc1 (stereo not given) | 22.4%
COc1ccc(CNC(=O)CCc2c(C)nc3cc(-c4ccccc4OC)nn3c2C)cc1 | 12.4%
COCCNC(=O)C(OC(=O)CC1Sc2ccccc2NC1=O)c1ccncc1 (stereo not given) | 1.2%
CC1(C)CC(=O)C=C(NCC2CCCO2)C1 (stereo not given) | 3.1%
COCCNC(=S)N(CCc1c(C)[nH]c2ccc(Cl)cc12)Cc1cccs1 | 21.1%
CCC(C)NC(=O)C(Sc1ccccc1)c1ccccc1 (stereo not given) | -0.3%
O=C1/C(=C/c2ccc([N+](=O)[O-])cc2)CCc2ccccc21 | 6.9%
Cc1cccc(N(CC(=O)N2CCN(C)CC2)S(=O)(=O)c2ccccc2)c1 | 9.1%
COCCNC(=O)c1cccc2c1-c1ccccc1C2=O | 4%
c1ccc(CN2CCC(Nc3nc(-c4cccs4)nc4ccccc34)CC2)cc1 | 84.6% (active)
CCN(c1ccccc1)S(=O)(=O)c1ccc(Cl)nc1 | -13.7%
N=c1c2c(-c3ccccc3)c(-c3ccccc3)n(Cc3ccco3)c2ncn1CCCn1ccnc1 | 24.2%
COC(=O)C1=C(C)N(Cc2ccccc2)C(=NCCc2ccccn2)N[C@H]1c1cccc(F)c1 | 38.8%
COCc1nnc(NC(=O)C2CC(=O)N(C3CCCC3)C2)s1 (stereo not given) | 8.2%

Compound | inhibition
Cc1cc(NC(=O)CN(C)S(=O)(=O)c2cnc[nH]2)ccc1Br | 0.7%
Cc1ccc(SCc2cn3cccnc3n2)cc1 | -13.1%
COc1ccc2[nH]cc(C(O)CN3CCC(C(N)=O)CC3)c2c1 (stereo not given) | 28.7%
O=C(c1ccccc1)N(Cc1ccccc1)Cc1ccccc1 | 11.6%
CCOC(=O)C1=C(C)NC(=O)NC1c1ccc(Br)o1 (stereo not given) | -4%
COc1ccc2[nH]cc(C=O)c2c1 | -7.9%
COC(=O)c1ccc(C#Cc2ccccc2)o1 | -12.1%
CN1/C(=C\C(=O)CSc2nncn2C)C(C)(C)c2ccccc21 | -7.6%
Cc1cc(C(F)(F)F)nc(-n2cc(-c3ccccc3)nn2)n1 | 7.4%
O=C(Cc1coc2ccc3ccccc3c12)NC1CCCc2ccccc21 (stereo not given) | -1.1%
COc1ccccc1CNC(=O)C1CCN(S(=O)(=O)c2ccc(-n3cnnn3)cc2)CC1 | 1%
O=S1(=O)Cc2cc3ccccc3cc2C1 | 16.4%
O=C(COc1ccc([N+](=O)[O-])cc1)Nc1ccccc1N1CCCC1 | 7.8%
O=C(c1ccc(Oc2ccc([N+](=O)[O-])cc2Cl)cc1)N1CCCC1 | -12.4%
CCOc1ccc(Cl)cc1CSc1n[nH]c(C)n1 | -12.3%
Cc1cccc(N(CC(O)CON=C2c3ccccc3-c3ccccc32)S(C)(=O)=O)c1 (stereo not given) | 30.8%
COc1ccc(-c2csc(N(CC3CCCO3)C(=O)c3ccccc3)n2)cc1 (stereo not given) | 0.7%
CC(C)C[C@H](NC(=O)c1[nH]cnc1C(=O)Nc1ccc(CNC(=O)OC(C)(C)C)cc1)C(=O)OCc1ccccc1 | 7%
Nc1c(S(=O)(=O)O)cc(NC(=O)c2ccccc2)c2c1C(=O)c1ccccc1C2=O | 0.8%
O=C(c1cc(C2CC2)nc2ccc(Br)cc12)N1N=C(C(F)F)CC1(O)C(F)F (stereo not given) | 9.1%
